Measurements as given in PubChem BioAssay (EPA / NIEHS).
Active and inactive are the calls of the source. How the source made its calls: active means hit-call score of the fitted dose curve at least 0.9, where 1 is the maximum; inactive means score below 0.9.

molecular target: Signal transducer and activator of transcription 3 (Homo sapiens) (UniProt P40763); test: ATG_STAT3_CIS: Attagene CIS-FACTORIAL HepG2 Assay for human Signal Transducer and Activator of Transcription 3 (STAT3) (AID 2282963); settings: HepG2, Attagene cis-factorial STAT3 reporter transcription; actives raise or lower the signal
How it was run: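 Readout is reporter transcript quantified by RT-PCR and capillary electrophoresis, with 6-FAM primer extension and HpaI digestion. Total RNA is taken 24 h after dosing transiently transfected HepG2 carrying cis-regulated reporter units. Bidirectional fit against DMSO.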

Sequence of Signal transducer and activator of transcription 3 (Homo sapiens) (P40763 whole entry, looked up): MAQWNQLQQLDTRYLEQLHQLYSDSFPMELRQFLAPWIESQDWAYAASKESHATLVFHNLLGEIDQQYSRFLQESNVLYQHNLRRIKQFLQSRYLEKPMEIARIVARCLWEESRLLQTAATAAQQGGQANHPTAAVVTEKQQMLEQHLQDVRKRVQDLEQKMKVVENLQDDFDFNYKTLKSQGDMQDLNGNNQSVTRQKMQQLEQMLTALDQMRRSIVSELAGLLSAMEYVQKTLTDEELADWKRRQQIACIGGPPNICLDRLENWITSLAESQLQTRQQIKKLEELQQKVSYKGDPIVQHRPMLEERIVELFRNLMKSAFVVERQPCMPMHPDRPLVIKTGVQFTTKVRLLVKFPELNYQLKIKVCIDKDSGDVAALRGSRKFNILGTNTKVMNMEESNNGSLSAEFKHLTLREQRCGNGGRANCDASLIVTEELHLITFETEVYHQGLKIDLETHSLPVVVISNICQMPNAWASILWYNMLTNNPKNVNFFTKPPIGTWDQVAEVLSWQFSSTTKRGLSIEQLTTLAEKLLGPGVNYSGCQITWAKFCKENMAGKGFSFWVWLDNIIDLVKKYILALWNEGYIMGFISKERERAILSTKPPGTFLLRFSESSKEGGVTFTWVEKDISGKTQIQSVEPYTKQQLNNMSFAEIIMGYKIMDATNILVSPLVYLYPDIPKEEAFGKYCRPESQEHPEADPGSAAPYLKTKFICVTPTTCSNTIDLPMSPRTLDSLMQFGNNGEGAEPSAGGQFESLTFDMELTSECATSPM

outcome, inactive:
O=c1cc(-c2ccccc2)oc2ccc3ccccc3c12
O=C(Nc1ccc(Cl)c(Cl)c1)c1cc(Cl)cc(Cl)c1O
c1ccc2c(c1)CCC2
O=C1Cc2ccccc2N1c1c(Cl)cccc1Cl
Clc1ccc(Nc2nnc(Cc3ccncc3)c3ccccc23)cc1
Brc1cc(Br)c(Oc2c(Br)cc(Br)c(Br)c2Br)cc1Br
C=CC(=O)OCCC(F)(F)C(F)(F)C(F)(F)C(F)(F)C(F)(F)C(F)(F)F
O=C(C=C(O)C(F)(F)F)C(F)(F)F
Nc1cc(Cl)c(-c2cc(Cl)c(N)cc2Cl)cc1Cl
CCC(=O)C=Cc1ccc(OC)cc1
COC(O)c1ccccc1 (stereo not drawn)
CC1CCC(C(=O)O)CC1 (stereo not drawn)
CC1CNCC(C)O1 (stereo not drawn)
Cc1ccc(N=Nc2c(O)ccc3ccccc23)c(C)c1
Nc1ccc(O)c(C(=O)O)c1
Cc1[nH]nc2c1N=C(c1ccccc1Cl)c1cc([N+](=O)[O-])ccc1N2
O=C(O)C(=O)O
CCc1cccc(CC)c1N(COC)C(=O)CS(=O)(=O)O
Clc1ccc2c(Cl)ccnc2c1
COC1=CC(=O)C[C@@H](C)[C@]12Oc1c(Cl)c(OC)cc(OC)c1C2=O
O=C(Nc1cccc([N+](=O)[O-])c1)c1cc2ccccc2cc1O
CCc1cccc(CC)c1NC(=O)C(=O)O
O=CC(F)(F)C(F)(F)C(F)(F)F
CCCCCCc1ccc(N)cc1
COc1cccc(O)c1
FC(F)(F)C1(F)C(F)(F)C(F)(F)C(F)(F)C1(F)F
C=CC(=O)OCCC(F)(F)C(F)(F)C(F)(F)C(F)(F)C(F)(F)C(F)(F)C(F)(F)C(F)(F)F
CCCCCc1ccc(O)cc1
O=C1OC(=O)c2cc(-c3ccc4c(c3)C(=O)OC4=O)ccc21
FC(F)(F)C(F)(F)C(F)(F)C(F)(F)I
OCCN1CN(CCO)CN(CCO)C1
Oc1c(Cl)cc(Cl)cc1Sc1cc(Cl)cc(Cl)c1O
COc1cc([N+](=O)[O-])ccc1N
CC(C)(c1ccc(Oc2ccc(N)cc2)cc1)c1ccc(Oc2ccc(N)cc2)cc1
CCCC=O
CCCCCCCCC(C)=O
NC(C(F)(F)F)C(F)(F)F
Cc1ccc(C)c(S(=O)(=O)O)c1
